Where “and” joins values, the source holds several entries; their conditions need not be identical. Equal values may be shown once. Results filed as inconclusive are left out. Some structures have more than one record in an assay (separate samples or runs), and their calls can disagree. Calls of active or inactive are those of the source. Calls follow the shape of the dose curve; as a rule, active = well fitted curve in the direction sought with a large enough effect in the repeat runs; inconclusive = weak or mixed curves; inactive = no such curve, though single readings can be large; an effect the other way counts as inactive or inconclusive.
Columns and labels:
[1] = A CellTox Green Cytotoxicity Assay to monitor cytotoxicity in HepG2 cells - 0 hour (AID 1224882); also: nearly all actives have a fitted effect of over 35% in size; also: potency is read from the fitted curve at half-maximal effect
In short: (§1)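 Cells and non-lytic dye reagent are dispensed together (600 HepG2 cells/well) and incubated 5 h before DMSO compound transfer. Kinetic fluorescence is then recorded in the same wells during 40 h at 37 C.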

[2] = A CellTox Green Cytotoxicity Assay to monitor cytotoxicity in HepG2 cells - 32 hour (AID 1224883); also: nearly all actives have a fitted effect of over 50% in size; also: potency is read from the fitted curve at half-maximal effect
In short: as §1

[3] = A CellTox Green Cytotoxicity Assay to monitor cytotoxicity in HEK293 cells - 8 hour (AID 1224884); also: nearly all actives have a fitted effect of over 35% in size; also: potency is read from the fitted curve at half-maximal effect
In short: (§2)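 Cells (HEK293, 600/well) and dye reagent are dispensed together. After 5 h at 37 C, 23 nL compound is pinned in. Plates stay at 37 C for 40 h with fluorescence read at 0h, 8h, 16h, 24h, 32h and 40h.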

[4] = qHTS RealTime-Glo MT Cell Viability Assay in HEK293 cells - 24 hour (AID 1224886); also: nearly all actives have a fitted effect of over 50% in size; also: potency is read from the fitted curve at half-maximal effect; as to activity change, negative = cytotoxicity: top concentration of the series differs between compounds
In short: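 Tox21 10K qHTS, HEK293, 600 cells/well, RealTime-Glo reagent co-dispensed with cells; 5 h preincubation, compound by pintool, 37 C, luminescence at 0–40 h.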

[5] = qHTS RealTime-Glo MT Cell Viability Assay in HEK293 cells - 8 hour (AID 1224887); also: nearly all actives have a fitted effect of over 50% in size; also: potency is read from the fitted curve at half-maximal effect; as to activity change, negative = cytotoxicity: top concentration of the series differs between compounds
In short: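 Real-time viability in HEK293: signal arises when living cells convert a prosubstrate for NanoLuc in the medium, so luminescence tracks viable cell number. Compound (23 nL, DMSO) added 5 h post-seeding; kinetic reads at 0–40 h, 37 C.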

[6] = A CellTox Green Cytotoxicity Assay to monitor cytotoxicity in HEK293 cells - 16 hour (AID 1224888); also: nearly all actives have a fitted effect of over 35% in size; also: potency is read from the fitted curve at half-maximal effect
In short: as §2

[7] = qHTS RealTime-Glo MT Cell Viability Assay in HepG2 cells - 0 hour (AID 1224889); also: nearly all actives have a fitted effect of over 50% in size
In short: (§3)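 Cells + NanoLuc/prosubstrate dispensed (600 cells/well) → 5 h at 37 C/5% CO2 → compounds in DMSO transferred → 40 h incubation at 37 C, luminescence read at 0, 8, 16, 24, 32, 40 h.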

[8] = A CellTox Green Cytotoxicity Assay to monitor cytotoxicity in HepG2 cells - 8 hour (AID 1224890); also: nearly all actives have a fitted effect of over 45% in size; also: potency is read from the fitted curve at half-maximal effect
In short: as §1

[9] = qHTS assay to identify small molecule antagonists of the estrogen receptor alpha (ER-alpha) signaling pathway using the BG1 cell line in the presence of 0.1 nM 17-beta-estradiol - cell viability counter screen (AID 1259241); also: nearly all actives have a fitted effect of over 40% in size
In short: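 Live-cell protease activity (CellTiter-Fluor fluorescence, 30 min) was read in the same wells after VM7Luc4E2 cells had been exposed to compounds with 0.1 nM 17beta-estradiol for 22 hr at 37C.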

[10] = qHTS RealTime-Glo MT Cell Viability Assay in HepG2 cells - 16 hour (AID 1224885); also: nearly all actives have a fitted effect of over 50% in size; also: potency is read from the fitted curve at half-maximal effect
In short: as §3
% is scaled to controls: 0 for no effect and ±100 for the full control effect.

CON(C)C(=O)Nc1ccc(Cl)cc1
inactive: Potency [1] | Potency [2] | Potency [3] | Potency [4] | Potency [5] | Potency [6] | outcome [7] | Potency [8] | Potency [9]

CCCCCBr
inactive: Potency [1] | Potency [2] | Potency [3] | Potency [10] | Potency [6] | outcome [7] | Potency [8] | Potency [9]

c1ccc2sc(SNC3CCCCC3)nc2c1
inactive: Potency [1] | Potency [2] | Potency [3] | Potency [10] | Potency [4] | Potency [5] | Potency [8] | Potency [9]

Nc1cc(Cl)cc(C(=O)O)c1Cl
inactive: Potency [1] | Potency [2] | Potency [3] | Potency [4] | Potency [5] | Potency [6] | outcome [7] | Potency [8] | Potency [9]

CCCCNC(=O)OCC#CI
active: Potency [2] 54.9 µM | Potency [10] 10.9 µM and 4.9 µM | Potency [4] 21.8 µM and 21.9 µM | Potency [5] 24.5 µM
inactive: Potency [1] | Potency [3] | Potency [8]

O=C(CCl)CCl
active: Potency [2] 22.7 µM | Potency [4] 18 µM and 19.5 µM
inactive: Potency [1] | Potency [3] | Potency [5] | Potency [6] | outcome [7] | Potency [8] | Potency [9]

CCCCCCCCCCCCCCCl
inactive: Potency [1] | Potency [2] | Potency [3] | Potency [4] | Potency [5] | Potency [6] | outcome [7] | Potency [8] | Potency [9]

C[C@@H]1C[C@@H]([C@H](O)CC2CC(=O)NC(=O)C2)C(=O)[C@@H](C)C1
inactive: Potency [1] | Potency [2] | Potency [3] | Potency [5] | Potency [6] | outcome [7] | Potency [8] | Potency [9]
active: Potency [4] 434 nM and 245 nM and 169 nM

COC1CC(=C(c2cccs2)c2cccs2)C[N+](C)(C)C1 (centres undefined)
inactive: Potency [1] | Potency [2] | Potency [3] | Potency [4] | Potency [5] | Potency [6] | outcome [7] | Potency [8] | Potency [9]

CCC(C)(C)O
inactive: Potency [1] | Potency [2] | Potency [3] | Potency [4] | Potency [5] | Potency [6] | outcome [7] | Potency [8] | Potency [9]

CCC1(C2=NCCN2)Cc2ccccc2O1 (centres undefined)
inactive: Potency [1] | Potency [2] | Potency [3] | Potency [4] | Potency [5] | Potency [6] | outcome [7] | Potency [8] | Potency [9]

CCOP(=O)(O)C(N)=O
inactive: Potency [1] | Potency [2] | Potency [3] | Potency [4] | Potency [5] | Potency [6] | outcome [7] | Potency [8] | Potency [9]

NNCCO
inactive: Potency [1] | Potency [2] | Potency [3] | Potency [4] | Potency [5] | Potency [6] | outcome [7] | Potency [8] | Potency [9]

C[N+](C)(C)CC1CO1 (centres undefined)
inactive: Potency [1] | Potency [2] | Potency [3] | Potency [4] | Potency [5] | Potency [6] | outcome [7] | Potency [8] | Potency [9]

CCOC(=O)c1cn2nc(OP(=S)(OCC)OCC)cc2nc1C
active: Potency [4] 17.4 µM | Potency [5] 17.4 µM
inactive: Potency [1] | Potency [2] | Potency [3] | Potency [10] | Potency [8] | Potency [9]

CCCCCCCCn1sccc1=O
active: Potency [2] 43.7 µM and 22.9 µM | Potency [3] 36.3 µM | Potency [4] 12.3 µM and 12.9 µM | Potency [5] 39 µM and 40.8 µM | Potency [6] 51.3 µM | Potency [8] 25.7 µM
inactive: Potency [1]

C=CC(=O)NC(C)(C)CC(C)=O
inactive: Potency [1] | Potency [2] | Potency [3] | Potency [4] | Potency [5] | Potency [6] | outcome [7] | Potency [8] | Potency [9]

Nc1ccc2c(c1)Cc1ccccc1-2
inactive: Potency [1] | Potency [2] | Potency [3] | Potency [10] | Potency [5] | Potency [6] | outcome [7] | Potency [8] | Potency [9]

C=CC(=O)OCC
inactive: Potency [1] | Potency [2] | Potency [3] | Potency [10] | Potency [4] | Potency [5] | outcome [7] | Potency [8] | Potency [9]

OCCSSCCO
inactive: Potency [1] | Potency [2] | Potency [3] | Potency [10] | Potency [4] | Potency [5] | outcome [7] | Potency [8] | Potency [9]

CCCCCCCCCCCCN=C(N)N
inactive: cytotoxicity [1] -4.6% [at 2.72 µM] | cytotoxicity increase [2] -4.96% [at 2.72 µM] | cytotoxicity increase [3] 4.34% [at 2.72 µM] | activity change, negative = cytotoxic [10] -5.38% [at 2.72 µM] | activity change [6] 7.85% [at 2.72 µM, stronger effect = higher value] | activity change, negative = cytotoxicity [7] 5.28% [at 2.72 µM] | cytotoxicity increase [8] -0.515% [at 2.72 µM] | activity change, negative = cytotoxicity [9] 2.27% [at 3.27 µM]

CC(C)(C)N(NC(=O)c1ccc(Cl)cc1)C(=O)c1ccccc1
inactive: Potency [1] | Potency [2] | Potency [3] | Potency [10] | Potency [5] | outcome [7] | Potency [8]

O=C(O)COc1cc(Cl)c(Cl)cc1Cl
inactive: Potency [1] | Potency [2] | Potency [3] | Potency [10] | Potency [4] | Potency [5] | outcome [7] | Potency [8] | Potency [9]

CCOP(=O)(SC(C)CC)N1CCSC1=O (centres undefined)
inactive: Potency [1] | Potency [2] | Potency [3] | Potency [10] | Potency [4] | Potency [5] | outcome [7] | Potency [8] | Potency [9]

COc1ccccc1N1CCNCC1
inactive: Potency [1] | Potency [2] | Potency [3] | Potency [10] | Potency [4] | Potency [5] | Potency [8] | Potency [9]

OC[P+](CO)(CO)CO
inactive: Potency [1] | Potency [2] | Potency [3] | Potency [10] | Potency [4] | Potency [5] | outcome [7] | Potency [8] | Potency [9]

CCCC[P+](CC)(CCCC)CCCC (tested in a mixture with another compound)
inactive: Potency [1] | Potency [2] | Potency [3] | Potency [10] | Potency [5] | Potency [8] | Potency [9]

O=C1c2ccccc2C(=O)N1SC(Cl)(Cl)Cl
active: Potency [2] 24.2 µM and 12.3 µM | Potency [10] 19.5 µM | Potency [4] 5.42 µM and 6.16 µM
inactive: Potency [1] | Potency [3] | Potency [8] | Potency [9]

O=C(NCNC(=O)NC1C(=O)NC(=O)N1CO)NC1C(=O)NC(=O)N1CO (centres undefined)
inactive: Potency [1] | Potency [2] | Potency [3] | Potency [4] | Potency [5] | Potency [6] | outcome [7] | Potency [8] | Potency [9]

NCCc1cc(O)c(O)cc1O
inactive: Potency [1] | Potency [2] | Potency [3] | Potency [4] | Potency [5] | Potency [6] | outcome [7] | Potency [8] | Potency [9]

N#CC(C#N)=Cc1ccc(O)c(O)c1
inactive: Potency [2] | Potency [3] | Potency [4] | Potency [5] | Potency [6] | outcome [7] | Potency [8] | Potency [9]
active: Potency [1] 23.9 µM

C=CCOC(=O)C(C)(C)OC(=O)c1cc(-n2c(=O)cc(C(F)(F)F)n(C)c2=O)ccc1Cl
active: Potency [4] 19.1 µM
inactive: Potency [1] | Potency [2] | Potency [3] | Potency [10] | outcome [7] | Potency [8] | Potency [9]

C#CC(O)(C=CCl)CC (centres undefined)
inactive: Potency [1] | Potency [2] | Potency [3] | Potency [4] | Potency [5] | Potency [6] | outcome [7] | Potency [8] | Potency [9]

CCC(=O)O[C@@H]1C=C2CCC3C(CCC4(C)C3CC[C@@H]4OC(=O)CC)C2CC1 (some centres undefined)
inactive: Potency [1] | Potency [2] | Potency [3] | Potency [10] | Potency [4] | Potency [6] | outcome [7] | Potency [9]

Cc1nc2ccccc2c(=O)n1-c1ccccc1Cl
inactive: Potency [1] | Potency [2] | Potency [3] | Potency [6] | Potency [8]
active: Potency [4] 21.4 µM | Potency [5] 24 µM

Nc1ccccc1C(=O)OCCc1ccccc1
inactive: Potency [1] | Potency [10] | Potency [9]
inactive and 34.7 µM (active): Potency [3]
active: Potency [2] 21.9 µM | Potency [4] 21.9 µM | Potency [5] 21.9 µM
inactive and 24.5 µM (active): Potency [8]
